Screens (PubChem)
CYP2C19 inh: blocks human cytochrome P450 2C19; CYP2C19 Supersomes, luciferin-H EGE luminescence, 30 min; 96,000 compounds, 21% hits; inhibition, % at 5 µM; AID 778; P33261;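 active = CYP2C19 inhibition above a set limit at 5 µM in the primary screen, cut at about 50% in these data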
CYP2C9 inhib: blocks human cytochrome P450 2C9 | P11712 | CYP2C9 Supersomes, luciferin-H conversion, luminescence | inhibition, % at 5 µM | 96,000 compounds, 20% hits | AID 777;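 active = blocking of liver enzyme CYP2C9 beyond about 50% at 5 µM, limit read from the data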
Target sequence (P11712 whole entry, looked up): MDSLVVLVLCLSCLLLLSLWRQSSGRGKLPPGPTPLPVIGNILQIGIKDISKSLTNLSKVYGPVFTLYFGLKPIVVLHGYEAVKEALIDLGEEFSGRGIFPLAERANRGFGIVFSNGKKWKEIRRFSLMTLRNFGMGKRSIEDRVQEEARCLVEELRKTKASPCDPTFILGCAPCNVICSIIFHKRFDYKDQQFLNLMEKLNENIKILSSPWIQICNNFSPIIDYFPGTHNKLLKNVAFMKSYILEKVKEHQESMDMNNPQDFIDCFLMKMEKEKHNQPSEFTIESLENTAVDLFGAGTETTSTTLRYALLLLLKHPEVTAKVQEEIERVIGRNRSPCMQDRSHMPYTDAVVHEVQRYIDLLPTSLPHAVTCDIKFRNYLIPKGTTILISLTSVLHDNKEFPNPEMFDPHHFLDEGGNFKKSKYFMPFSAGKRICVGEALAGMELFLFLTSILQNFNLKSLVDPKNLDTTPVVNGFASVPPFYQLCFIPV
CYP2C9 act: increases human cytochrome P450 2C9 activity; P11712; recombinant CYP2C9, luciferin-H conversion, luminescence; active compounds read high; factor 1 = untreated enzyme, 0 = blocked; activation factor at 5 µM; 96,000 compounds, 1.4% hits; AID 1024;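 active = activation factor of 2 or more for CYP2C9 at a 5 µM dose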
CYP2C19 act: increases human CYP2C19 enzyme activity; recombinant CYP2C19, luciferin-H EGE luminescence; active compounds read high; 0 = fully inhibited enzyme, 1 = untreated enzyme; activation factor at 5 µM; P33261; 96,000 tested, under 10 active;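 active = activation factor of at least 2 at 5 µM in the primary screen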
Numbers stand for hits; 0 = inactive. An excerpt weighted towards active compounds, which were near 31% of everything screened.

SMILES	CYP2C19 inh	CYP2C9 inhib	CYP2C9 act	CYP2C19 act
C=CCn1c(CNC(=O)c2cccs2)nnc1SCC(=O)Nc1ccc(C(=O)O)cc1	0	0	0	0
Cc1nnc(SCC(=O)Nc2sc3c(c2C(N)=O)CCCC3)[nH]c1=O	0	69	0	0
CCCc1nc2oc3cc(OC)ccc3c(=O)c2c(=O)n1Cc1ccco1	0	0	0	0
Cc1ccccc1-c1nnc(SCC(=O)Nc2ccc3c(c2)OCCO3)n1N	0	73	0	0
COc1ccc(NC(=O)CSc2ncn[nH]2)c([N+](=O)[O-])c1	0	0	0	0
Cc1cc(NC(=O)CN2C(=O)C3CC=CCC3C2=O)no1 (stereo not given)	0	0	0	0
Cc1noc(C)c1COC(=O)c1ccccc1Oc1ccccc1	96	89	0	0
CC1(C)CC(=O)C(C=Nc2ccc(O)cc2)=C(O)C1	0	0	0	0
O=C(c1ccc([N+](=O)[O-])cc1)n1nc(-c2ccccc2)nc1NCc1ccccc1	0	0	0	0
CS(=O)(=O)NC1CCN(Cc2ccccc2)CC1	0	0	0	0
N#CCSc1nnc(Nc2ccccc2)s1	84	0	0	0
CC1C(=O)CC(c2ccco2)NC1c1ccco1 (stereo not given)	69	0	0	0
C=CCN(CC=C)S(=O)(=O)c1ncn[nH]1	0	0	0	0
O=C(Nn1cnnc1)c1cc2c(s1)CCCCC2	72.3	0	0	0
COc1ccc(OC)c2[nH]c(=O)c(CCNC(=O)c3ccc(S(=O)(=O)N4CCCC4)cc3)cc12	0	62	0	0
N#Cc1cc2c(nc1SCC(=O)N1CCOCC1)CCCCC2	0	0	0	0
Cc1ccc[n+](CC(=O)c2cc3ccccc3oc2=O)c1	0	0	0	0
COC(=O)C1=C(C)NC(=O)CC1c1cc2c(cc1Br)OCO2 (stereo not given)	81.7	71.4	0	0
O=C(CSc1nnnn1-c1ccccc1)CC(=O)Nc1ccc(Cl)cc1	0	0	2.4	0
COc1ccccc1-n1c(SCC(=O)Nc2ccc3c(c2)OCO3)nc2c(c1=O)SCC2	0	0	0	0
CCOC(=O)C(NC(C)=O)(N1CCc2ccccc2C1)C(F)(F)F (stereo not given)	75	92	0	0
CC1=CC(C)(C)N(C(=O)CSc2nnc(-c3ccc(C)cc3)o2)c2ccc(C)cc21	96	95	0	0
CCOC(=O)C1CCN(S(=O)(=O)c2ccc(C)cc2)CC1	81	0	0	0
O=C1Nc2ccccc2C12OC1CCCCC1O2 (stereo not given)	0	0	0	0
CCOc1ccc2[nH]c(=O)c(CN(CCO)C(=O)c3ccc(F)cc3)cc2c1	0	0	0	0
SMILES	CYP2C19 inh	CYP2C9 inhib	CYP2C9 act	CYP2C19 act
COC(=O)CC1COc2ccccc2N1C(=O)c1cccc(Cl)c1 (stereo not given)	63	0	0	0
C=CCn1c(SCC(=O)Nc2cc(C)ccc2OC)nnc1-c1ccco1	98	0	0	0
CC(=O)N1CCCc2cc(S(=O)(=O)NCCC3=CCCCC3)ccc21	53	0	0	0
CCOC(=O)C1=C(c2ccccc2)N=C2SCC(=O)N2C1c1ccc(OC)c(OC)c1 (stereo not given)	0	0	0	0
CCCCCCCCCS(=O)(=O)N/N=C/c1cccc([N+](=O)[O-])c1	0	67.9	0	0
COCC(C)n1c(C)cc(C(=O)CSc2nc3ccccc3c(=O)[nH]2)c1C (stereo not given)	0	0	0	0
O=S(=O)(c1cccc(S(=O)(=O)N2CCCC2)c1)c1cccc(S(=O)(=O)N2CCCC2)c1	0	0	0	0
CCc1nc2ccccc2c(C(=O)OCC(=O)NCc2ccco2)c1C	56	0	0	0
N#CC(C(=O)NCc1ccccc1)c1nc2ccccc2nc1N1CCCC1 (stereo not given)	0	0	0	0
COc1ccccc1N1CCN(C(=O)c2cc(-c3ccc(C)cc3)on2)CC1	0	0	0	0
Cc1ccc(C2c3c(oc4ccccc4c3=O)C(=O)N2c2nnc(C(C)C)s2)o1 (stereo not given)	0	0	0	0
Cc1cc(Nc2ccccc2)nn1C(=O)c1ccc(Cl)cc1	0	55	0	0
O=C1c2ccccc2C(=O)N1CCSC(=S)N1CCOCC1	55	0	0	0
CC(Sc1ccc(Cl)cc1)C(=O)NCc1ccc2c(c1)OCO2 (stereo not given)	76	100	0	0
Nn1c(SCC(=O)Nc2cccc(F)c2)nnc1C1CCCCC1	54	53	0	0
Cn1c(SCC(=O)NCc2ccc3c(c2)OCO3)nc2scc(-c3cccs3)c2c1=O	0	80	0	0
O=C(NC1=NCCS1)c1sc2ccccc2c1Cl	0	0	0	0
C(=N\Nc1ccc(-n2ccnc2)nn1)/c1ccccc1	98	93	0	0
O=C(Cn1c(-c2ccccc2)noc1=O)NCc1ccccc1	0	0	2	0
Cc1ccc(S(=O)(=O)N/N=C\c2cccnc2)cc1	0	0	0	0
c1ccc2c(-c3ccncc3)c[nH]c2c1	85	93	0	0
O=C1CC(c2ccccc2)CC(O)=C1C=NCc1ccc(Cl)cc1 (stereo not given)	0	0	0	0
O=C(OCC(=O)N1CCN(c2ccccc2)CC1)C1=COCCO1	0	0	0	0
CN(C)S(=O)(=O)c1cccc(NC(=O)c2cc3ccccc3o2)c1	0	61.2	0	0
N#CC(c1ccc(Cl)cc1)c1ccc2c(C(F)(F)F)cc(C(F)(F)F)nc2n1 (stereo not given)	77	76	0	0
SMILES	CYP2C19 inh	CYP2C9 inhib	CYP2C9 act	CYP2C19 act
O=C(CSc1ncnc2c1oc1ccccc12)c1cccs1	0	0	0	0
CCOC(=O)CSc1cc(C)nc(NC(C)=O)n1	0	0	0	0
O=S(=O)(NC1CC1)c1ccc(S(=O)(=O)N2CCCc3ccccc32)cc1	89.5	78.4	0	0
CSc1cccc(-n2cc(-c3ccc4c(c3)OCO4)[nH]c2=O)c1	0	0	0	0
CN(C)[C@H]1N(C(=O)c2ccc(Br)cc2)N=C2c3ccccc3S(=O)(=O)N21	0	57	0	0
Cc1ccc(Nc2cccccc2=O)cc1	75	0	0	0
COC(=O)c1ccc(NC(=O)C2CCCCC2C(=O)O)cc1 (stereo not given)	0	0	0	0
N#Cc1c(-n2cccc2)cccc1-n1cccc1	62	0	3.7	0
COc1ccc(NC(=O)C2(c3ccc(NC(=O)c4ccc(OC(C)=O)cc4)cc3)CCCC2)cc1	0	0	0	0
COC(=O)Nc1ccc(S(=O)(=O)NCCO)cc1	0	0	0	0
CC(=O)Oc1ccc2ccccc2c1C(NC(=O)C(C)C)c1cccc([N+](=O)[O-])c1 (stereo not given)	0	0	0	0
Cc1ccc(N(Cc2ccc([N+](=O)[O-])cc2)C(=O)c2ccco2)cc1	0	96	0	0
Cc1ccc(S(=O)(=O)N2CCCOC2)cc1	0	0	0	0
CCOc1ccc(N(CC(=O)NCc2ccco2)S(=O)(=O)c2ccc(OC)c(OC)c2)cc1	98	62	0	0
